Source: publication PMC7862700, “An all-to-all approach to the identification of sequence-specific readers for epigenetic DNA modifications on cytosine”

Experiments:
Assay in all cases: DAPPL (digital affinity profiling via proximity ligation, sequencing); 10 mM Tris-HCl pH 7.5, 50 mM NaCl, 1 mM DTT, 4% glycerol, room temperature, 30 min; GST-TFs on glutathione beads, 16-mer random dsDNA library, 0.1% formaldehyde crosslink after washing; high values mean tight binding
FEV = target: T1, FEV (Homo sapiens, UniProt Q99581 1-238); conditions: protein: recombinant; tags: N-terminal GST; dsDNA, one strand shown
T1 sequence: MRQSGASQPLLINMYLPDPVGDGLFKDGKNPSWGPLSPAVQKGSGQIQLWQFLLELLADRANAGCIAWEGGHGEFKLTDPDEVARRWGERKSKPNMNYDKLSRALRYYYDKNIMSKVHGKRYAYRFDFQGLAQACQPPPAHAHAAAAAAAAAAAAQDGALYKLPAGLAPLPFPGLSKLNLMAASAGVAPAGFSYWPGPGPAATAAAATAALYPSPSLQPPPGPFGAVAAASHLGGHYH
Summary of the method: (§1)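 GST fusions of human transcription factors were expressed in yeast and captured with glutathione beads. Once given DNA barcodes and pooled alongside a tag-only sample, they were incubated for 30 min at room temperature with 200 nmole of a random double-stranded 16-mer DNA library in Tris/NaCl/DTT/glycerol buffer, then washed, crosslinked (0.1% formaldehyde), proximity-ligated, PCR-amplified and sequenced on an Illumina NextSeq500. The binding signal of each hexamer is its read frequency for a factor divided by its frequency for the tag-only sample.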

ETV5 = ETV5 (Homo sapiens, UniProt P41161 1-510); conditions: protein: recombinant; tags: N-terminal GST; dsDNA, one strand shown
Summary of the method: as §1

HSF1 = HSF1 (Homo sapiens, UniProt Q00613 1-529); conditions: protein: recombinant; tags: N-terminal GST; chain copies: 3; dsDNA, one strand shown
Summary of the method: as §1

SPIC = target: T2, SPIC (Homo sapiens, UniProt Q8N5J4 1-248); conditions: protein: recombinant; tags: N-terminal GST; dsDNA, one strand shown
T2 sequence: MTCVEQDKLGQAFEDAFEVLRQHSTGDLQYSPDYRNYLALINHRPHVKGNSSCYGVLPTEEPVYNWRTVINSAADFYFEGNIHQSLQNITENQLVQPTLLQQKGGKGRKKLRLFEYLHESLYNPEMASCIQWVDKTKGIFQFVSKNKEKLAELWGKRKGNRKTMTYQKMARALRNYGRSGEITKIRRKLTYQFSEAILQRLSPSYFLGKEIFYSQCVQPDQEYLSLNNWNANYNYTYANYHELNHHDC
Summary of the method: as §1

ELF4 = ELF4 (Homo sapiens, UniProt Q99607 1-663); conditions: protein: recombinant; tags: N-terminal GST; dsDNA, one strand shown
Summary of the method: as §1

ELK4 = target: T3, ELK4 (Homo sapiens, UniProt P28324-2 1-405); conditions: protein: recombinant; tags: N-terminal GST; dsDNA, one strand shown
T3 sequence: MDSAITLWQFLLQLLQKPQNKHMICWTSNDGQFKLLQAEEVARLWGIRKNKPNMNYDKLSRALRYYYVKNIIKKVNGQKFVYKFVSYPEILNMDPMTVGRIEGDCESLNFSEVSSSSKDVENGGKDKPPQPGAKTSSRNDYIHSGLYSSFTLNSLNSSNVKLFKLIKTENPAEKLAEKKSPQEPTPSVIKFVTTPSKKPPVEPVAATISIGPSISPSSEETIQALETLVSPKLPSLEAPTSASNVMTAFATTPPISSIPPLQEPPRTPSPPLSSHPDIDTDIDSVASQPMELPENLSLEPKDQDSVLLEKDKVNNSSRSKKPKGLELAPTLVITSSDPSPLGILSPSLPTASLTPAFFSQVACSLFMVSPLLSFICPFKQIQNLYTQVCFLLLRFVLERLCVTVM
Summary of the method: as §1

ETV2 = target: T4, ETV2 (Homo sapiens, UniProt O00321 1-342); conditions: protein: recombinant; tags: N-terminal GST; dsDNA, one strand shown
T4 sequence: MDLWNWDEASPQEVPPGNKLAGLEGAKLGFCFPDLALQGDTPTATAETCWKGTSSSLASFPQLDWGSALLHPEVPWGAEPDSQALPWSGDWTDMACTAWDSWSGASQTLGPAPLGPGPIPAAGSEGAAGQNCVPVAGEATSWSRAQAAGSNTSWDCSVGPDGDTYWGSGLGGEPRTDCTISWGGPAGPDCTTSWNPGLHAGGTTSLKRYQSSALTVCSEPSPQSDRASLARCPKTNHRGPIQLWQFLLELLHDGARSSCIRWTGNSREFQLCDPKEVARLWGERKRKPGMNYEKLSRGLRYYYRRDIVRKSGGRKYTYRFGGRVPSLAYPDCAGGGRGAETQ
Summary of the method: as §1

ELF3 = target: T5, ELF3 (Homo sapiens, UniProt P78545 1-371); conditions: protein: recombinant; tags: N-terminal GST; dsDNA, one strand shown
T5 sequence: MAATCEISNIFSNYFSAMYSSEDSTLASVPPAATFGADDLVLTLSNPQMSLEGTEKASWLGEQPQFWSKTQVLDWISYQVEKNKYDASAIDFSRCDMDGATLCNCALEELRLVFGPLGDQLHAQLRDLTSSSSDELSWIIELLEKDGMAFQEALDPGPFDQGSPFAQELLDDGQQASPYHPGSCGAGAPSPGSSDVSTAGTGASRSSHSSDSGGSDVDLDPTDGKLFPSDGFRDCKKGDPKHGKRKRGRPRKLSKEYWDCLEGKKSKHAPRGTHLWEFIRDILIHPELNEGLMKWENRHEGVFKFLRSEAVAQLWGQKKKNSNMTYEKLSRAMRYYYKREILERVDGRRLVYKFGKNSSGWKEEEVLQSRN
Summary of the method: as §1

CRX = CRX (Homo sapiens, UniProt O43186 1-299); conditions: protein: recombinant; tags: N-terminal GST; dsDNA, one strand shown
Summary of the method: as §1

ETV1 = ETV1 (Homo sapiens, UniProt P50549 1-477); conditions: protein: recombinant; tags: N-terminal GST; dsDNA, one strand shown
Summary of the method: as §1

ERF = target: T6, ERF (Homo sapiens, UniProt P50548 1-548); conditions: protein: recombinant; tags: N-terminal GST; dsDNA, one strand shown
T6 sequence: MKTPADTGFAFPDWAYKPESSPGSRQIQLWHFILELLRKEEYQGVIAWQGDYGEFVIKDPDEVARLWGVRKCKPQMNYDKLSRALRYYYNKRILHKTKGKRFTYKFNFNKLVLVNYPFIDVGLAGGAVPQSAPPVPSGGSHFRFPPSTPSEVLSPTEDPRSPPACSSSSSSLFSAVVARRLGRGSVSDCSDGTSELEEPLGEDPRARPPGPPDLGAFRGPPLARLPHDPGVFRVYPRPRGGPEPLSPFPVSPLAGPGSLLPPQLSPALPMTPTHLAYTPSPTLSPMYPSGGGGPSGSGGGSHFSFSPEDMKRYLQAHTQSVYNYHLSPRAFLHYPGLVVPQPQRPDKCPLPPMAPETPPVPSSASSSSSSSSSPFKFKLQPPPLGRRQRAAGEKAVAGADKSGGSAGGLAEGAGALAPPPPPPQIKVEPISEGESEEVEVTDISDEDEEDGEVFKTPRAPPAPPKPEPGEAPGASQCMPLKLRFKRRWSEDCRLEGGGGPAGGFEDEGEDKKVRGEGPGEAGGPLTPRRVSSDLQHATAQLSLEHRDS
Summary of the method: as §1

ETV3L = target: T7, ETV3L (Homo sapiens, UniProt Q6ZN32 1-361); conditions: protein: recombinant; tags: N-terminal GST; dsDNA, one strand shown
T7 sequence: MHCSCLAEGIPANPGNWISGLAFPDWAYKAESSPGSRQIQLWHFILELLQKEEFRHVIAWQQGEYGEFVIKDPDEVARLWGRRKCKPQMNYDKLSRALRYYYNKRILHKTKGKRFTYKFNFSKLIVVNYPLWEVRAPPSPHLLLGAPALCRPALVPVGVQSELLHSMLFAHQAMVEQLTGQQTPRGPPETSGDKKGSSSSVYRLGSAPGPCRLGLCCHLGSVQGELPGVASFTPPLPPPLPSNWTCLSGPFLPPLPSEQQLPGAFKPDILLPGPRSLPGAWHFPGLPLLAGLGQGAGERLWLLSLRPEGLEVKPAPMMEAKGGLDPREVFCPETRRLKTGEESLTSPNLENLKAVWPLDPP
Summary of the method: as §1

ETS2 = target: T8, ETS2 (Homo sapiens, UniProt P15036 1-469); conditions: protein: recombinant; tags: N-terminal GST; dsDNA, one strand shown
T8 sequence: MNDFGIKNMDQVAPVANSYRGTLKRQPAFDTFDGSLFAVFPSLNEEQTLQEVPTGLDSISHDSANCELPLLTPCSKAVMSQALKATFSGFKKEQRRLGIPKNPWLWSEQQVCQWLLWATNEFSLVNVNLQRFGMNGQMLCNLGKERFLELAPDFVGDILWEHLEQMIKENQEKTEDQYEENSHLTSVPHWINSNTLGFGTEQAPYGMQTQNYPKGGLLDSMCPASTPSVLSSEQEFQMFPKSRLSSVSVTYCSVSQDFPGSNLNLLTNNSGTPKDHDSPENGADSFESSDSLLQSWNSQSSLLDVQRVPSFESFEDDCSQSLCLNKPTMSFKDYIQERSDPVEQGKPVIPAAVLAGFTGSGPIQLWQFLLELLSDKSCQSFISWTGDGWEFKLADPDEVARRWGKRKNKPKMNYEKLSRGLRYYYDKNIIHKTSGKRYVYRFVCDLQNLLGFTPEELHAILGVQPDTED
Summary of the method: as §1

SPDEF = target: T9, SPDEF (Homo sapiens, UniProt O95238 1-335); conditions: protein: recombinant; tags: N-terminal GST; dsDNA, one strand shown
T9 sequence: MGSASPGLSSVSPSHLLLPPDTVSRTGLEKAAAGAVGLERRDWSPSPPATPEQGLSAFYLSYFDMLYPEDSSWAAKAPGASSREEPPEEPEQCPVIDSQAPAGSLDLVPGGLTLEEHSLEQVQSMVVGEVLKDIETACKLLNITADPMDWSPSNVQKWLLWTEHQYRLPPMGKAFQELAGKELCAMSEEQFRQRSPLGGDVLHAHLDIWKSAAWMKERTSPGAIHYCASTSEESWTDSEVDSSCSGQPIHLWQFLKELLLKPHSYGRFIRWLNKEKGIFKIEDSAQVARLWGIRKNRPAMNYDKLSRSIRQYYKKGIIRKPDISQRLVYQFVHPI
Summary of the method: as §1

ETV7 = target: T10, ETV7 (Homo sapiens, UniProt Q9Y603 1-341); conditions: protein: recombinant; tags: N-terminal GST; dsDNA, one strand shown
T10 sequence: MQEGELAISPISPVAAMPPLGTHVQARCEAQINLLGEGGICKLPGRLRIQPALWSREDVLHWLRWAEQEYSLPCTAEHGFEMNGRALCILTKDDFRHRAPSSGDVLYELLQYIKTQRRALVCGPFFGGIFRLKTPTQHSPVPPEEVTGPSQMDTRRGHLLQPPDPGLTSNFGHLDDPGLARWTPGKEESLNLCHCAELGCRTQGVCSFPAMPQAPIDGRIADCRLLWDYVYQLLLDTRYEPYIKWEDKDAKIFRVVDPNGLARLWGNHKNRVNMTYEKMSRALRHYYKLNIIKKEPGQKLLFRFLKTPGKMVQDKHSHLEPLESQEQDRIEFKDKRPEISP
Summary of the method: as §1

ELF5 = target: T11, ELF5 (Homo sapiens, UniProt Q9UKW6-2 1-255); conditions: protein: recombinant; tags: N-terminal GST; dsDNA, one strand shown
T11 sequence: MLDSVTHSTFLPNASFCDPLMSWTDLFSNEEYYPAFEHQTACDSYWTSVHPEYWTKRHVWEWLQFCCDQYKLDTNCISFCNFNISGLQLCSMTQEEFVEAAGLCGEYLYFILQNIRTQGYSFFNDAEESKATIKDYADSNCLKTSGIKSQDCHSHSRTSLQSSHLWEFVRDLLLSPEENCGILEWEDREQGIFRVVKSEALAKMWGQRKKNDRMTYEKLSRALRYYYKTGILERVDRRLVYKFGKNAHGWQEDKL
Summary of the method: as §1

ETV3 = target: T12, ETV3 (Homo sapiens, UniProt P41162-2 1-143); conditions: protein: recombinant; tags: N-terminal GST; dsDNA, one strand shown
T12 sequence: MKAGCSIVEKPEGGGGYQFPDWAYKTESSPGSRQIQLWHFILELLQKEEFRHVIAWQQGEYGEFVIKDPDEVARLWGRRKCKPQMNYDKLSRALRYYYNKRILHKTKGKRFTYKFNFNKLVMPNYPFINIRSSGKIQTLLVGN
Summary of the method: as §1

ETV6 = ETV6 (Homo sapiens, UniProt P41212 1-452); conditions: protein: recombinant; tags: N-terminal GST; dsDNA, one strand shown
Summary of the method: as §1

ELF4, sequence (Q99607 whole entry): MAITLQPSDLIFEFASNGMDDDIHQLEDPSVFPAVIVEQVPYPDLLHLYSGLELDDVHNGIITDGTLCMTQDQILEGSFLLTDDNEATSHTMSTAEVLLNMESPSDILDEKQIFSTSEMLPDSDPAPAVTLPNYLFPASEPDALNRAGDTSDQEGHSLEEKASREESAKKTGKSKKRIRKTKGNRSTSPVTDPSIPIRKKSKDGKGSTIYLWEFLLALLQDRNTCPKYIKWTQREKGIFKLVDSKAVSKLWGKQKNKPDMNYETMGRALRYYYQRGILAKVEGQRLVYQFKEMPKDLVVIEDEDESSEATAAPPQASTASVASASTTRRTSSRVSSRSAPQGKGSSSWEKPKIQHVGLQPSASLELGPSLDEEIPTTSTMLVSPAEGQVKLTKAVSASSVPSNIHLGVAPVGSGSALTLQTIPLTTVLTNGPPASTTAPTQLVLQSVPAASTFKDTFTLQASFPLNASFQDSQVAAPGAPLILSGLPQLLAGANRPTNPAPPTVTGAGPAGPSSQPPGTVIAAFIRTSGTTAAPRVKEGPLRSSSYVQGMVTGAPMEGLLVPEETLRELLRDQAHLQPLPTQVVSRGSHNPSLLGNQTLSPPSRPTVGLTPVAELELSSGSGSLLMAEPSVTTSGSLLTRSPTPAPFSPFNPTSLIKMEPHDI
ETV5, sequence (P41161 whole entry): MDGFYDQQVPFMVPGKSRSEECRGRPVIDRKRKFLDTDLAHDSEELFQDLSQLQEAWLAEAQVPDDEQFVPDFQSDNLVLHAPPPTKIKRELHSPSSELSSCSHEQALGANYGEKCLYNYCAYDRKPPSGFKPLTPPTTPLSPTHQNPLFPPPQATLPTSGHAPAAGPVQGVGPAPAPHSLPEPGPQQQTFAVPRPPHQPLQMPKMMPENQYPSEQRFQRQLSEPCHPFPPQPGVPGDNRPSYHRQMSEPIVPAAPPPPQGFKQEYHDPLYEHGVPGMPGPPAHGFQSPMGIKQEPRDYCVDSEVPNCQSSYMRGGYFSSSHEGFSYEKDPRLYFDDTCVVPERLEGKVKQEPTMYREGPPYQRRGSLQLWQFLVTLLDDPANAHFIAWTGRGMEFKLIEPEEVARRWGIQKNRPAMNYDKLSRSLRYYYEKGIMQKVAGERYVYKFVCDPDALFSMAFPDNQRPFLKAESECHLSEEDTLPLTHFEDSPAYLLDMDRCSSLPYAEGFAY
ETV6, sequence (P41212 whole entry): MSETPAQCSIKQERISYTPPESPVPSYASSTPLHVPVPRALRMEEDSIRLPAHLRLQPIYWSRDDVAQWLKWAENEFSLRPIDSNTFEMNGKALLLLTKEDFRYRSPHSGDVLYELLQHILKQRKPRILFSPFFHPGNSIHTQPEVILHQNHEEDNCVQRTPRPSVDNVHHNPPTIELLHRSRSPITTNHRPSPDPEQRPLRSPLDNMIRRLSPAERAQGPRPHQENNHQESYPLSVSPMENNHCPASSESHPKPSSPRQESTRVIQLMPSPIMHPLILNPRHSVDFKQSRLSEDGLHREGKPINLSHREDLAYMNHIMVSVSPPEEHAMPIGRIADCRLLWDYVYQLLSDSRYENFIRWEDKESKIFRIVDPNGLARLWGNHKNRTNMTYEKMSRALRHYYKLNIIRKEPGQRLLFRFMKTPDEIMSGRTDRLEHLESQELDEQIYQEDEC
ETV1, sequence (P50549 whole entry): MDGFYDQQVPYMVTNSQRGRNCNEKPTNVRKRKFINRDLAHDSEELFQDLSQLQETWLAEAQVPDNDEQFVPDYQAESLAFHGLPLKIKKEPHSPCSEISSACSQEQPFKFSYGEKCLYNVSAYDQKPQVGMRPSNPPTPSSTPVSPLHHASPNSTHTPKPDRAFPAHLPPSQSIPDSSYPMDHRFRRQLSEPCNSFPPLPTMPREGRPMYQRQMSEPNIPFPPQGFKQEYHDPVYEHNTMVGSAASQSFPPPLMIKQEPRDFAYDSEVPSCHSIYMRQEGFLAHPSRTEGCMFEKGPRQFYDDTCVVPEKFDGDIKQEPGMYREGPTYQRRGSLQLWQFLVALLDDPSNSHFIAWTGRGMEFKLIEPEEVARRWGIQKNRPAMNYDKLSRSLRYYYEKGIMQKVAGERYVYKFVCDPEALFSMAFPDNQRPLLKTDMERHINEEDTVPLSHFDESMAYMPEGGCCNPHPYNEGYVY
HSF1, sequence (Q00613 whole entry): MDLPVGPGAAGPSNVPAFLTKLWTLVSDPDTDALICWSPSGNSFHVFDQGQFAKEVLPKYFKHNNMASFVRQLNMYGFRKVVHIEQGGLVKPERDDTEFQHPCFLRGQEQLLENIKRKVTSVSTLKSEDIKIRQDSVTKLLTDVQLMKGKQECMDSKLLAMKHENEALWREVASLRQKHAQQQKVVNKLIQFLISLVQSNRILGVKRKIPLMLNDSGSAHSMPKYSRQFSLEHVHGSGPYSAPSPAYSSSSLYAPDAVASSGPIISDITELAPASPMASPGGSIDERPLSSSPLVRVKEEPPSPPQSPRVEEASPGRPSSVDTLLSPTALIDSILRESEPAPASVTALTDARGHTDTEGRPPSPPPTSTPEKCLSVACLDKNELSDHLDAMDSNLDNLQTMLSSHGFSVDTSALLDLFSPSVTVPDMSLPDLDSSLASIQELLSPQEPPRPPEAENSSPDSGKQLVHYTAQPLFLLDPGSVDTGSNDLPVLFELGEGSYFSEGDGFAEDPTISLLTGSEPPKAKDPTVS
CRX, sequence (O43186 whole entry): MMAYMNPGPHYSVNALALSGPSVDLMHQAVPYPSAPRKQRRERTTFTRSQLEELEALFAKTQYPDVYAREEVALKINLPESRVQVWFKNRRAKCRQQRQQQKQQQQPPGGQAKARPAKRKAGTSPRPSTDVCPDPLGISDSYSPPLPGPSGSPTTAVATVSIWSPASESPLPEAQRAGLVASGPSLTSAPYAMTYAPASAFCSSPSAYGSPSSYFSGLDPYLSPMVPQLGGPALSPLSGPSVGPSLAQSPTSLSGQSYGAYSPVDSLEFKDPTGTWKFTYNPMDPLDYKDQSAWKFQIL

Sequence: CTGCGC
- binding signal (FEV): 1.38 fold enrichment (6-mer frequency, TF over GST control)
- binding signal (ETV5): 1.34 fold enrichment (6-mer frequency, TF over GST control)
- binding signal (HSF1): 1.1 fold enrichment (6-mer frequency, TF over GST control)
- binding signal (SPIC): 1.22 fold enrichment (6-mer frequency, TF over GST control)
- binding signal (ELF4): 1.32 fold enrichment (6-mer frequency, TF over GST control)
- binding signal (ELK4): 1.2 fold enrichment (6-mer frequency, TF over GST control)
- binding signal (ETV2): 1.46 fold enrichment (6-mer frequency, TF over GST control)
- binding signal (ELF3): 1.27 fold enrichment (6-mer frequency, TF over GST control)
- binding signal (CRX): 1.11 fold enrichment (6-mer frequency, TF over GST control)
- binding signal (ETV1): 1.58 fold enrichment (6-mer frequency, TF over GST control)
- binding signal (ERF): 1.34 fold enrichment (6-mer frequency, TF over GST control)
- binding signal (ETV3L): 1.33 fold enrichment (6-mer frequency, TF over GST control)
- binding signal (ETS2): 1.46 fold enrichment (6-mer frequency, TF over GST control)
- binding signal (SPDEF): 1.12 fold enrichment (6-mer frequency, TF over GST control)
- binding signal (ETV7): 1.23 fold enrichment (6-mer frequency, TF over GST control)
- binding signal (ELF5): 1.26 fold enrichment (6-mer frequency, TF over GST control)
- binding signal (ETV3): 1.32 fold enrichment (6-mer frequency, TF over GST control)
- binding signal (ETV6): 1.27 fold enrichment (6-mer frequency, TF over GST control)
